Reference: the supplement of paper PMC3414501
Counter-ions that a name gives are not always drawn. Values without a mark were called inactive.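 Rule for the calls: active = score above 5; some higher scores were not called.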

System: S. cerevisiae SK1 pCDA2-eGFP (USY613), sporulating
Assay: CDA2-GFP sporulation assay sensitivity score (z-score vs DMSO controls); higher = stronger inhibition of sporulation, active = hit call of the paper

In the case of `Cc1sc(N)c(C(=O)c2cccc(C(F)(F)F)c2)c1C` (stock concentration (mM, diluted 1:100): 10), the “CDA2-GFP sporulation assay sensitivity score” value is reported as 11.1 (active).
With `CCc1nn(CCCN2CCN(c3cccc(Cl)c3)CC2)c(=O)n1CCOc1ccccc1` [Nefazodone] (stock concentration (mM, diluted 1:100): 9.3) the “CDA2-GFP sporulation assay sensitivity score” value was 5.84 (active).
`CN1CCN(C2=Nc3cc(F)ccc3Cc3ccccc32)CC1` [Fluperlapine] (stock concentration (mM, diluted 1:100): 10) was tested, and the “CDA2-GFP sporulation assay sensitivity score” value was 17.9 (active).
With `CCc1oc2ccccc2c1C(=O)c1cc(Br)c(O)c(Br)c1` [Benzbromarone] (stock concentration (mM, diluted 1:100): 10) the “CDA2-GFP sporulation assay sensitivity score” value was 13.7 (active).
With `Cc1nc2ccccn2c(=O)c1CCN1CCC(C(=O)c2ccc(F)cc2)CC1` [Pirenperone] (stock concentration (mM, diluted 1:100): 10) the “CDA2-GFP sporulation assay sensitivity score” value was 13.6 (active).
`COc1ccccc1N1CCN(CC(O)COc2cccc3ccccc23)CC1` (centres undefined) [Naftopidil] (stock concentration (mM, diluted 1:100): 10) was tested, and the “CDA2-GFP sporulation assay sensitivity score” value was 9.59 (active).

Going from `OCCN1CCN(CCCN2c3ccccc3Sc3ccc(C(F)(F)F)cc32)CC1` [Fluphenazine hydrochloride] (stock concentration (mM, diluted 1:100): 10) to `CN1CCN(CCCN2c3ccccc3Sc3ccc(C(F)(F)F)cc32)CC1` [Trifluoperazine dihydrochloride] (stock concentration (mM, diluted 1:100): 10), the “CDA2-GFP sporulation assay sensitivity score” value falls from -0.3 to -0.39.

Going from `O=C(NCCN1CCOCC1)c1ccc(Cl)cc1` [Moclobemide] (stock concentration (mM, diluted 1:100): 10) to `CNNCc1ccc(C(=O)NC(C)C)cc1` [Procarbazine hydrochloride] (stock concentration (mM, diluted 1:100): 8.6), the “CDA2-GFP sporulation assay sensitivity score” value falls from 0.72 to -0.1.

First: CN1CCN(CCCN2c3ccccc3Sc3ccc(Cl)cc32)CC1 [Prochlorperazine] (stock concentration (mM, diluted 1:100): 10.4)
Second: CN1CCN(C2=Nc3ccccc3Oc3ccc(Cl)cc32)CC1 [Loxapine succinate] (stock concentration (mM, diluted 1:100): 11)
The “CDA2-GFP sporulation assay sensitivity score” value of the first is higher: 2.72 for the first, 2.27 for the second.

Going from `Cc1c(OCC(F)(F)F)ccnc1C[S+]([O-])c1nc2ccccc2[nH]1` (centres undefined) [Lansoprazole] (stock concentration (mM, diluted 1:100): 10.1) to `Cc1ccnc2c1NC(=O)c1cccnc1N2C1CC1` [Viramune] (stock concentration (mM, diluted 1:100): 10), the “CDA2-GFP sporulation assay sensitivity score” value falls from 14.2 to -3.55.

First: C[C@H]1COc2c(N3CCN(C)CC3)c(F)cc3c(=O)c(C(=O)O)cn1c23 [Levofloxacin] (stock concentration (mM, diluted 1:100): 10)
Second: CCn1cc(C(=O)O)c(=O)c2cc(F)c(N3CCN(C)CC3)cc21 [Pefloxacin mesylate] (stock concentration (mM, diluted 1:100): 7.9)
The “CDA2-GFP sporulation assay sensitivity score” value of the first is higher: -0.01 for the first, -0.85 for the second.

First: COc1cc(C)c(Cc2cnc(N)nc2N)cc1OC [Ormetoprim] (stock concentration (mM, diluted 1:100): 10)
Second: Nc1nc2ccc(Cl)cc2c2nc(-c3ccco3)nn12 (stock concentration (mM, diluted 1:100): 10)
The “CDA2-GFP sporulation assay sensitivity score” value of the first is higher: 0.05 for the first, -3.14 for the second.

Compared with `COc1ccc(-c2oc3c(CC=C(C)C)c(O[C@@H]4O[C@H](CO)[C@@H](O)[C@H](O)[C@H]4O)cc(O)c3c(=O)c2O[C@@H]2O[C@@H](C)[C@H](O)[C@@H](O)[C@H]2O)cc1` [Icariin] (stock concentration (mM, diluted 1:100): 10), `O=C1c2c(O)cc(O)cc2OC(c2ccc(O)c(O)c2)C1O` (centres undefined) [Taxifolin] (stock concentration (mM, diluted 1:100): 10.1) is higher in “CDA2-GFP sporulation assay sensitivity score” value: -1.61 for the first, -0.02 for the second.

Compared with `CC(=O)CCCCn1c(=O)c2c(ncn2C)n(C)c1=O` [Pentoxifylline] (stock concentration (mM, diluted 1:100): 10), `CN(C)CCc1c[nH]c2ccc(Cn3cncn3)cc12` [Rizatriptan benzoate] (stock concentration (mM, diluted 1:100): 10) is lower in “CDA2-GFP sporulation assay sensitivity score” value: 0.09 for the first, -0.91 for the second.

Compared with `CCC(C)n1ncn(-c2ccc(N3CCN(c4ccc(OCC5COC(Cn6cncn6)(c6ccc(Cl)cc6Cl)O5)cc4)CC3)cc2)c1=O` (centres undefined) [Itraconazole] (stock concentration (mM, diluted 1:100): 10.1), `O=C1[C@H](CC[C@H](O)c2ccc(F)cc2)[C@@H](c2ccc(O)cc2)N1c1ccc(F)cc1` [Ezetimibe] (stock concentration (mM, diluted 1:100): 10) is lower in “CDA2-GFP sporulation assay sensitivity score” value: 0.16 for the first, -0.54 for the second.

First: COCc1c(C(C)C)nc(C(C)C)c(/C=C/[C@@H](O)C[C@@H](O)CC(=O)O)c1-c1ccc(F)cc1 [Cerivastatin] (stock concentration (mM, diluted 1:100): 10)
Second: CN1CC(=O)N2[C@H](c3ccc4c(c3)OCO4)c3[nH]c4ccccc4c3C[C@@H]2C1=O [Tadalafil] (stock concentration (mM, diluted 1:100): 10)
The “CDA2-GFP sporulation assay sensitivity score” value of the first is higher: 0.79 for the first, -4.01 for the second.

Compared with `CCN1CCC[C@H]1CNC(=O)c1c(O)c(Cl)cc(Cl)c1OC` [Raclopride] (stock concentration (mM, diluted 1:100): 10), `Nc1nc(Cl)nc2c1ncn2[C@@H]1O[C@H](CO)[C@@H](O)[C@H]1O` [2-Chloroadenosine] (stock concentration (mM, diluted 1:100): 10) is lower in “CDA2-GFP sporulation assay sensitivity score” value: 0.74 for the first, -0.44 for the second.

With `O=C1Nc2ccc(Cl)cc2[C@@](C#CC2CC2)(C(F)(F)F)O1` [Efavirenz] (stock concentration (mM, diluted 1:100): 10.1) the “CDA2-GFP sporulation assay sensitivity score” value was -2.28.
